Screens as filed in PubChem.
Sampled rows, rich in hits. Any-hit rate of the full collection: about 19%.
TDP1 cell noCPT = qHTS for Inhibitors of human tyrosyl-DNA phosphodiesterase 1 (TDP1): qHTS in cells in absence of CPT. 15% of 420,000 active. DT40 Tdp1-/- hTDP1 cells, no CPT, ATP luminescence, 48 h. Potency, µM (doses to about 46.2 µM), usual class: inhibitors; also: nearly all actives have a fitted effect of over 55% in size
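Growth of hTDP1-complemented DT40 Tdp1-knockout cells is measured by ATP luminescence after at least 48 hr compound exposure at 37 °C, with DMSO substituting for the 20 nM CPT used in the parallel screen.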
TDP1 cell CPT = qHTS for Inhibitors of human tyrosyl-DNA phosphodiesterase 1 (TDP1): qHTS in cells in presence of CPT. 12% of 420,000 active. Potency, µM (series often up to 46.2 µM), usual class: inhibitors. chicken DT40 Tdp1-/-;hTDP1 cells + 20 nM CPT, ATP luminescence, 48 h; also: nearly all actives have a fitted effect of over 55% in size
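Cell growth measured by CellTiter-Glo luminescence after a minimum 48 h, 37 C compound exposure with 20 nM CPT in Tdp1-knockout DT40 cells stably expressing hTDP1, seeded 400/well; qHTS titration format.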
IL1B secr inh = qHTS for Inhibitors of Inflammasome Signaling: IL-1-beta AlphaLISA Primary Screen; THP-1 LPS/ATP IL-1B secretion, AlphaLISA, 16 h; active compounds read low; activity change, % at 57.5 µM; 4.7% of 360,000 active; AID 743279, 2014; in the data active = activity change below about -50%; inconclusive = mostly about -30% to -49%
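THP-1 cells pretreated 1 hr with compounds (up to 57.5 uM final), then stimulated with LPS (250 ng/mL final) plus ATP (1.25 mM final); secreted IL-1B measured by AlphaLISA after 16 hr, decreased signal indicating inhibition.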
S-ASM inh = Inhibitors of Secretory Acid Sphingomyelinase (S-ASM): qHTS. Potency, µM (highest dose often 57.5 µM), actives largely listed as inhibitors. Sphingomyelin phosphodiesterase (Homo sapiens), P17405. placental ASM, HMU-PC fluorogenic substrate, 60 min. 0.006% of 340,000 active
Target sequence (P17405 47-631 limits assumed): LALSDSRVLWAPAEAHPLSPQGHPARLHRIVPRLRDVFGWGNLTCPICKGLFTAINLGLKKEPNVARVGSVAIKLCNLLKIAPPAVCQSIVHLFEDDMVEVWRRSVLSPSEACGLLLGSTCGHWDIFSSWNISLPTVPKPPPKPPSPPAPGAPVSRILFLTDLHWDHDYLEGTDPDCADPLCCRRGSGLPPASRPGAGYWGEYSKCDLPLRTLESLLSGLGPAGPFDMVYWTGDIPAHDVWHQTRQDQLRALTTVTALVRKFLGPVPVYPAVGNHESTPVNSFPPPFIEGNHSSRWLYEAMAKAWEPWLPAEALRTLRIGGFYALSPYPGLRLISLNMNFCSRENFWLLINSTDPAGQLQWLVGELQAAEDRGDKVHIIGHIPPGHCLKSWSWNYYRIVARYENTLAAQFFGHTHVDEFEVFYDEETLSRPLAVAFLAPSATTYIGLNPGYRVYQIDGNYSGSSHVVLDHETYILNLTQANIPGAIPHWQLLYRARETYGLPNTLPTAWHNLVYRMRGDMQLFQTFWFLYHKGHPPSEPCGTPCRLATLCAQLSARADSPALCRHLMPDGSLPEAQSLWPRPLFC
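qHTS format. ASM enzyme prepared from human placenta hydrolyses the fluorogenic substrate HMU-PC0 (9 uM final) over 60 min at 37 °C after a 10 min compound preincubation.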
HepG2 tox = qHTS for Inhibitors of TGF-b: Cytotox Counterscreen; HepG2 CAGA-GFP viability, ATP luminescence, 18 h; Potency, µM (titrated, usually from 46.1 µM), hits mostly cytotoxic; 0.76% of 410,000 active
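HepG2 CAGA-GFP cells (1000/well, DMEM with 1% FBS) received compound, then TGF-beta at 500 pg/mL final, and were incubated 18 hours at 37 degrees C. Viability was read by CellTiter-Glo luminescence. Media-only wells were set as complete cell-killing and DMSO as no toxicity.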
TGFb inhibitor = qHTS for Inhibitors of TGF-b; 1.2% of 410,000 active; Potency, µM (titrated, usually from 46.1 µM), hits mostly inhibitors; HepG2 CAGA-GFP TGF-b/SMAD3 reporter, GFP fluorescence, 18 h; TGF-beta stimulated, 500 pg/mL final; also: nearly all actives have a fitted effect of over 65% in size
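HEPG2 CAGA-GFP reporter cells (1000/well, DMEM with 1% FBS) received compounds, then recombinant TGF-beta at 500 pg/mL final for 18 hours at 37 degrees C. Per-cell GFP summed per well was normalised to unstimulated and stimulated DMSO controls before curve fitting.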
Numbers stand for hits; n = inactive; u = inconclusive; x = no result given. Unless noted, calls follow the shape of the dose curve; as a rule, active = well fitted curve in the direction sought with a large enough effect; inconclusive = small, poorly fitted or top-dose-only effect, or another doubt; inactive = no such curve, though single readings can be large; an effect the other way counts as inactive or inconclusive.

SMILES	TDP1 cell noCPT	TDP1 cell CPT	IL1B secr inh	S-ASM inh	HepG2 tox	TGFb inhibitor
CCN(CC)C(=O)c1sc2c(c1C)c(=O)n(-c1ccc(C)c(C)c1)c(=O)n2Cc1cccc(Cl)c1	u	21µM	x	x	n	n
CCOC(=O)[C@]12CCC=C1N(Cc1cccc3ccccc13)C(=O)[C@H](CC(=O)NCc1ccccc1)C2	u	u	n	x	x	x
COCCNC(=O)C1(C)CCCN(C(=O)c2ccc(F)cc2Cl)C1 (stereo not given)	n	n	n	x	n	n
COC(=O)c1cnn2c(C)c(Cc3c(C)cc(C)cc3C)c(C)nc12	n	u	x	x	n	n
CCOC(=O)C(/C=C(\C#N)C(=O)OCC)=C(/N)N1CCN(c2ccc(Cl)cc2)CC1	16µM	n	n	n	n	n
C/C=C/C(=O)Nc1nnc(C2CCCCC2)s1	n	u	-88	n	n	n
CC(=O)Oc1ccc2nc(-c3ccco3)oc(=O)c2c1	u	u	n	n	n	n
COc1ccc(-n2c(C)cc(/C=C(\C#N)C(=O)NCc3ccco3)c2C)cc1	n	n	n	n	n	n
COc1ccc(NC(=O)Nc2ccc3c(c2)C(=O)N([C@H](C)CO)C[C@@H](C)[C@@H](CN(C)C(=O)C2CCCCC2)OCCCC[C@H](C)O3)cc1	23µM	u	n	x	n	n
CC1NC(C)(C)Cc2c1ccc1ccccc21 (stereo not given)	n	n	n	n	n	n
COc1ccc(-c2cc(-c3ccccc3)c(C#N)c(SCC(=O)Nc3ncc(C)s3)n2)cc1	u	n	n	n	n	u
O=C(CSc1ncn[nH]1)NNC(=O)c1ccccc1	n	n	n	n	n	n
COc1ccc(NC(=O)C2CCCN(C(=O)c3ccc(Cl)cc3)C2)cc1Cl (stereo not given)	18.4µM	20.6µM	u	n	n	u
CCCCCCCCCC[n+]1ccc(/C=C/c2c[nH]c3ccccc23)cc1	0.11µM	0.32µM	x	x	16µM	n
Cc1nnc(NC(=O)c2ccc3ccccc3n2)s1	u	u	n	n	n	u
CCc1ccc2c(c1)C(=O)C(=O)N2CCS(=O)(=O)c1ccccc1	2.59µM	2.91µM	n	n	n	u
Cc1cccc(-c2nc(S(=O)(=O)c3ccc(F)cc3)c(N3CCN(c4ccccc4)CC3)o2)c1	u	u	x	x	n	n
O=C(O)CCN(CC(=O)c1ccc(Cl)cc1)S(=O)(=O)c1ccc([N+](=O)[O-])cc1	n	n	n	n	n	n
OC1CCCC1NCc1ccnc2cc(Cl)ccc12 (stereo not given)	16.4µM	u	n	n	n	n
O=C(Nc1ccc2c(c1)OCCO2)C(c1ccccc1)n1c(=O)c(-c2cc3ccccc3[nH]2)nc2ccccc21 (stereo not given)	u	u	n	x	x	x
CCCn1nnc(NC(=S)NC(=O)/C=C/c2ccc(Cl)cc2)n1	n	n	n	n	n	n
COc1ccc(NC(=O)C2CCN(c3nc(C)nc4c3CCC4)CC2)cc1	16µM	12µM	u	n	n	n
CC(CNC(=O)CN1C(=O)NC2(CCCCC2)C1=O)c1ccccc1 (stereo not given)	n	n	n	n	n	n
CCOc1ccc(CCNC(=O)c2cc3c(=O)n(C)c4ccccc4c3s2)cc1OCC	u	n	x	x	n	n
O=C(Nc1cccc(S(=O)(=O)N2CCCCC2)c1)c1ccc(Cl)nc1	15µM	21µM	n	n	n	n
SMILES	TDP1 cell noCPT	TDP1 cell CPT	IL1B secr inh	S-ASM inh	HepG2 tox	TGFb inhibitor
O=C(NC1CCCc2c1cnn2-c1ccccc1F)c1ccccc1N1CCOCC1 (stereo not given)	13µM	16µM	u	n	n	u
COc1ccc(C2/C=C\CN(C(=O)Nc3ccccc3-c3ccccc3)CC(=O)N2Cc2ccc(F)cc2)cc1 (stereo not given)	u	23.1µM	n	n	n	u
CCCc1[nH]nc2c1C(c1ccc(OC)cc1OC)C(C#N)=C(N)O2 (stereo not given)	n	n	n	n	n	n
CC(=O)c1sc2nsc(SCCN3CCCC3)c2c1N	u	26µM	-93	n	n	n
Cc1cc(=O)oc2c(C)c(OCC(=O)N3CCN(c4ccc(F)cc4)CC3)ccc12	23µM	23µM	n	n	n	n
CCN1CCN(c2nc3c(C)cccn3c(=O)c2C=C(C#N)C#N)CC1	n	n	n	n	n	n
Cc1cccc(C)c1NC(=O)c1c(O)c2ccccc2[nH]c1=O	u	18µM	n	n	n	n
CCC(=O)N1CCCC1(C)C(=O)NCc1ccc(SC)cc1 (stereo not given)	n	n	n	x	n	n
CC(NS(=O)(=O)c1ccccc1)C1CC2CCC1C2 (stereo not given)	n	n	n	n	n	n
COc1ccc(Br)cc1CNc1ccc(O)cc1	u	u	-95	n	13µM	u
COc1ccc(C2C(C#N)=C(N)N(c3cccnc3)C3=C2C(=O)CC(C)(C)C3)cc1OC (stereo not given)	u	23.1µM	n	n	n	n
CN(CC(=O)Nc1cccc(F)c1)CC(=O)N(C)c1c(N)n(Cc2ccccc2)c(=O)[nH]c1=O	n	n	n	n	n	n
CCOC(=O)/C(C#N)=C1/C=C(C)NC(c2ccccc2O)=N1	21µM	15µM	-64	n	n	u
COc1ccc(C(=O)CSc2nc3cc(C(=O)NC4CCCC4)ccc3c(=O)n2CC2CCCO2)cc1 (stereo not given)	u	u	x	x	n	n
COc1ccc(-c2c(-c3cc(OC)cc(OC)c3)n(C)c3ccc(-c4ccc(SC)cc4)cc23)cc1	n	n	n	n	n	n
Cc1ccccc1N1C(=O)C2C3C=CC(C2C1=O)N(C)C3=O (stereo not given)	n	n	n	n	n	n
O=[N+]([O-])c1ccc(C[n+]2cc(-c3ccccc3)n3c2CCCCC3)cc1	11.6µM	u	n	n	n	n
C=CCn1c(-c2ccccc2)c[nH]c1=S	u	26µM	n	n	n	n
O=C1NC(=S)N/C1=C/c1cccn1-c1ccc([N+](=O)[O-])cc1	n	n	n	n	n	7.08µM
Cn1cc(S(=O)(=O)c2ccccc2)c(=O)c2cc(F)c(N3CCCCCC3)cc21	u	u	x	x	n	u
O=C1NC(=NCc2ccccc2)NC1(c1ccccc1)c1ccccc1	n	n	n	n	n	n
